# Data taken from PubChem BioAssay AID602193 (The Scripps Research Institute Molecular Screening Center, 2012).
# Out of some 1,600 compounds screened, about 410 (26%) were called active.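 Rule for the calls: active = mean inhibition over triplicates above the low-control well mean plus 3 SD, set per campaign (cut at about 13% in these data); inactive = the rest.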 These entries were drawn from the full list.
# Assay: nonselective cAMP signaling inhibitors, parental cells, counter-screen for MC4R biased antagonist project, cell-based, TR-FRET, U2OS, forskolin, triplicate (AID 602193);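 note: signal is single emission at 671 nm which falls as cellular cAMP rises; 0% = forskolin-stimulated wells and 100% = buffer without forskolin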
# Details: LANCE TR-FRET, at 6.5 µM, stronger effect = higher value
row,SMILES,inhibition
1,O=C(NCC1CCN(Cc2ccccc2Cl)CC1)Nc1cccc(Cl)c1,-1.82% (inactive)
2,COC(=O)[C@H](Cc1ccccc1)NC(=O)[C@@H]1C[C@H]1[C@@H](NC(=O)OCc1ccccc1)c1ccccc1,12% (inactive)
3,CC(C)Oc1c(Br)cc(Br)cc1/C=N/NC(N)=S,19.3% (active)
4,CCCC(C(=O)n1nc(C)cc1C)C(NS(=O)(=O)c1ccc(C)cc1)c1ccccc1 (configuration not stated),3.42% (inactive)
5,CC1(C)Cc2ccccc2-c2[nH]c(=S)[nH]c(=O)c21,22.1% (active)
6,Cc1ccc(NS(=O)(=O)c2ccc(C)c(NC(=O)COc3ccc4ccccc4c3)c2)c(C)c1,2.54% (inactive)
7,CCOC(=O)CSc1nc(N2CCOCC2)c2c(c1C#N)CC(C(C)C)OC2 (configuration not stated),3.57% (inactive)
8,Cc1nnc(N/N=C/C2CC=CCC2)[nH]c1=O (configuration not stated),-2.01% (inactive)
9,O=C1/C(=C\c2ccc([N+](=O)[O-])cc2)CS(=O)(=O)C/C1=C/c1ccc([N+](=O)[O-])cc1,26.1% (active)
10,Cc1ccc(CSc2nnc(-c3cnccn3)n2C)cc1,-1.1% (inactive)
11,O=C(Cn1nnc2ccccc2c1=O)Nc1cc(C(F)(F)F)ccc1N1CCOCC1,-0.34% (inactive)
12,Cc1c(Cl)cccc1NC(=O)[C@@]1(CC(=O)O)CC(/C=C/c2ccccc2)=NO1,0.29% (inactive)
13,N#Cc1c(-c2cccs2)nc(SCC(=O)c2ccc(Br)cc2)[nH]c1=O,12.9% (inactive)
14,CC(=O)Nc1ccc(Sc2ccccc2C(=O)N2CCCC2)cn1,-1.96% (inactive)
15,COc1ccc2sc(-c3ccc(S(C)(=O)=O)cc3)c(-c3ccc(C(N)=O)cc3)c2c1,6.51% (inactive)
16,C#Cc1cc(N2CCN(C(=O)c3ccoc3)CC2)n2nc(-c3cccc(Cl)c3)cc2n1,6.98% (inactive)
17,O=C(Nc1ccc(F)c([N+](=O)[O-])c1)C1CC(=O)N(Cc2ccccc2)C1 (configuration not stated),8.59% (inactive)
18,O=C(COC(=O)[C@H](Cc1ccccc1)NC(=O)c1cccs1)Nc1cc(F)ccc1F,13.2% (active)
19,Cc1ccc(NC(=O)C(C)OC(=O)Cc2c[nH]c3ccccc23)cc1S(=O)(=O)N1CCOCC1 (configuration not stated),2.7% (inactive)
20,CC(=O)N1CCN(S(=O)(=O)c2c(F)cc(F)c(Cl)c2F)CC1,15.9% (active)
21,CN(CC(=O)NCCc1ccccn1)S(=O)(=O)c1ccc(Cl)cc1,-1.11% (inactive)
22,COc1ccc(C(C[N+](=O)[O-])n2nc(C)cc2C)cc1 (configuration not stated),16.1% (active)
23,Cc1c(CCC(=O)O)c(=O)oc2cc(OCc3ccc(Br)cc3)ccc12,2.85% (inactive)
24,O=C(COC(=O)c1c2c(nc3ccccc13)CCCC2)c1ccc(Br)s1,4.15% (inactive)
25,O=C(c1ccc2c(c1)N(Cc1ccc(F)cc1)C(=O)c1ccccc1S2(=O)=O)N1CCN(c2ccccn2)CC1,1.79% (inactive)
26,CSc1nnc(NC(=O)c2nc(S(=O)(=O)Cc3ccc(C)cc3)ncc2Cl)s1,26.5% (active)

row,SMILES,inhibition
1,O=C(Nc1nnc(Cc2ccc(Cl)cc2)s1)c1cccnc1,-0.09% (inactive)
2,O=C(COC(=O)Cn1cnc2ccccc2c1=O)NCC12CC3CC(CC(C3)C1)C2,19% (active)
3,Cc1ccc(C(C(=O)NCC2CCCO2)N(C(=O)c2snc(C(N)=O)c2N)c2ccc(C(C)C)cc2)o1 (configuration not stated),0.79% (inactive)
4,O=C(Nc1nccs1)c1cc(S(=O)(=O)N2CCOCC2)c(Cl)cc1Cl,10.5% (inactive)
5,O=C(NCCc1c[nH]c2ccccc12)c1cccc(Br)c1,2.29% (inactive)
6,C=Cn1c(C(=O)O)ccc1-c1ccc(OC)cc1,-3.83% (inactive)
7,CCOC(=O)c1cc(C)nc(S(C)(=O)=O)c1C#N,9.09% (inactive)
8,O=C(NC1=CC(=O)c2ccccc2C1=O)c1ccccc1,-5.71% (inactive)
9,Cc1ccc(S(=O)(=O)N(C)CC(=O)OCC(=O)Nc2ccccc2)cc1,14.4% (active)
10,CCCCOC(=O)CNc1nnc(SCC(=O)OCC)[nH]c1=O,34.4% (active)
11,Cc1ccc(NC(=O)c2c(NC(=O)CCC(=O)O)sc3c2CCCCC3)cc1,3.65% (inactive)
12,COc1ccc(-c2n[nH]c(C)c2-c2ccccc2OC)c(O)c1,4.68% (inactive)
13,Cc1ccc(-c2nnc(CN3CCN(C)CC3)o2)cc1,-0.67% (inactive)
14,CCN(CC(=O)NCCCN1CCOCC1)S(=O)(=O)c1cc(Cl)ccc1Cl,-1.05% (inactive)
15,O=C(Nc1ccccc1Cl)/C(Cl)=C(\Cl)S(=O)c1ccccc1 (configuration not stated),-0.54% (inactive)
16,COc1ccc(-c2nc3n(c(=O)c2C#N)CCS3)c(OC)c1,-2.32% (inactive)
17,Cc1ccccc1-c1n[nH]c(=S)n1/N=C/c1ccc(-c2ccccc2Br)o1,0.55% (inactive)
18,COc1ccc(-n2nc(C(=O)Nc3cc(OC)c(OC)c(OC)c3)c3ccccc3c2=O)c(OC)c1,6.04% (inactive)
19,O=C(CSc1nc2ccc(Nc3nc(N4CCOCC4)nc(N4CCOCC4)n3)cc2s1)NCc1ccco1,-2.96% (inactive)
20,COc1ccc(/C=N/OCC(=O)N(Cc2ccccc2)c2ccccc2C(=O)O)cc1,-3.38% (inactive)
21,COc1ccc(Cl)cc1-c1cc(C(=O)Nc2cc(OC)c(OC)c(OC)c2)[nH]n1,-12.1% (inactive)
22,Cc1ccc(Sc2ccc(NC(=O)c3ccc(F)cc3)cc2C#N)cc1,5.25% (inactive)
23,CC(C)(C)OC(=O)N1CCC(NC(=O)c2[nH]cnc2C(=O)N[C@@H](Cc2ccccc2)C(=O)OCc2ccccc2)CC1,16.5% (active)
24,CCOc1ccc(Nc2nc(Cl)nc(N3CCN(c4ccc(OC)cc4)CC3)n2)cc1,11.2% (inactive)
25,CCOC(=O)c1c(-c2ccccc2)oc2cc(Br)c(O)c(C=O)c12,30.2% (active)
26,Cc1cccc(OCC(O)Cn2c(N3CCCCC3)nc3c2c(=O)[nH]c(=O)n3C)c1 (configuration not stated),2.12% (inactive)

row,SMILES,inhibition
1,CCOC(=O)C(C)n1cnc2sc(C)c(C)c2c1=O (configuration not stated),4.97% (inactive)
2,Cc1ccc(OCC(=O)Nc2ccc(NC(=O)c3cccs3)cc2)c(C)c1,-2.94% (inactive)
3,CC(NS(=O)(=O)c1ccc(Br)cc1)C(=O)NCC1CCCO1 (configuration not stated),4.96% (inactive)
4,COc1cccc(OC)c1C(=O)Nc1c(C(=O)N2CCN(c3ccccn3)CC2)oc2ccccc12,-1.8% (inactive)
5,Cc1ccc(S(=O)(=O)CCC(=O)OCC(=O)N(C)Cc2ccccc2)cc1,1.96% (inactive)
6,N#C/C=C1\Sc2ccccc2C(=O)N1CC(=O)N1CCN(S(=O)(=O)c2ccccc2)CC1,7.11% (inactive)
7,COCCCNC(=O)/C(C#N)=C/c1c(N2CCCCCC2)nc2ccccn2c1=O,9.32% (inactive)
8,CN(C)C(CNC(=O)CCCOc1ccccc1)c1ccco1 (configuration not stated),-0.67% (inactive)
9,COc1ccc(C(C)C)cc1S(=O)(=O)Nc1ncn[nH]1,0.13% (inactive)
10,Cc1ccc(NC(=O)COC(=O)CNC(=O)c2ccc(Cl)cc2Cl)cc1S(=O)(=O)N1CCOCC1,7.9% (inactive)
11,COC(=O)c1sc(-c2ccc(C(C)(C)C)cc2)cc1NC(=O)/C=C/C(=O)O,1.28% (inactive)
12,COc1ccc(Oc2c(Cl)cnn(-c3ccccc3)c2=O)cc1,38.1% (active)
13,COc1ccc(CCNC(=O)c2cnc(Cl)c(Cl)c2)cc1,13.7% (active)
14,CC(C)Oc1ccc(/C=C(\NC(=O)/C=C/c2ccco2)C(=O)NCCc2nc3ccccc3[nH]2)cc1,2.02% (inactive)
15,CC1(C)C(c2cccs2)=[N+]([O-])C2(CCCCC2=O)N1O (configuration not stated),-3.22% (inactive)
16,COc1ccccc1N(CC(=O)N/N=C(\C)c1ccccc1O)S(=O)(=O)c1ccc(C)cc1,5.78% (inactive)
17,CCOC(=O)c1c(NC(=O)CCl)sc(C(=O)N(CC)CC)c1C,17.7% (active)
18,O=C(O)CCn1cc(/C=C/C(=O)c2ccc(Cl)cc2)c(-c2cccc(Br)c2)n1,-0.6% (inactive)
19,O=C(OCC(=O)N1CCCCCC1)c1cnc(Cl)c(Cl)c1,21.2% (active)
20,COc1ccc2oc(N)c(C=O)c(=O)c2c1,-1.23% (inactive)
21,O=S(=O)(NCc1ccco1)c1cnc(Cl)c(Cl)c1,21.1% (active)
22,Cc1ccc(C)c(S(=O)(=O)N2CCN(CC(=O)Nc3ccc([N+](=O)[O-])cc3)CC2)c1,-1.3% (inactive)
23,Cc1ccc(S(=O)(=O)N(C)CC(=O)OCC(=O)N2CC(=O)Nc3ccccc32)cc1,17.6% (active)
24,Cc1nc2ccccc2c(=O)n1NC(=O)c1ccc(Cl)c([N+](=O)[O-])c1,18.5% (active)
25,COc1ccc(CCNC(=O)COC(=O)c2cnc(Cl)c(Cl)c2)cc1,17.2% (active)
